# Source: PubChem BioAssay (NCATS)
# Several values for one entry are separate records, joined by “and”; a condition that tells them apart may be missing. Identical values can stand only once. Results filed as inconclusive are left out. More than one record can exist for a structure, and the calls need not agree. Values without a mark were called inactive. Activity calls are given as the source filed them. Unless noted, calls follow the shape of the dose curve; as a rule, active = well fitted curve in the direction sought with a large enough effect; inconclusive = small, poorly fitted or top-dose-only effect, or another doubt; inactive = no such curve, though single readings can be large; an effect the other way counts as inactive or inconclusive.
# Experiments:
# [1] = target: Cellular tumor antigen p53 (Homo sapiens) (UniProt P04637); experiment: Primary qHTS for small molecule compounds that upregulate eGFP-tagged delta133p53alpha (in N-terminal) cells. (AID 2060322); settings: NCI-H358 eGFP-delta133p53alpha fluorescence, 24 h; activation: stronger effect = higher value; also: nearly all actives have a fitted effect of over 75% in size; also: potency is read from the fitted curve at half-maximal effect;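 as to activation: cells pre-induced with doxycycline then dosed without doxycycline; series mostly up to about 56 µM; 0% = DMSO vehicle and 100% = reference activator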
# Method in brief: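 NCI-H358 cells pre-induced 24 h with 10 ng/ml doxycycline for eGFP-delta133p53alpha, plated dox-free and exposed 24 h at 37C to titrated compounds. Fixed, Hoechst-stained; gated GFP peak intensity by laser scanning cytometry, normalized to DMSO (0%) and 57.5 uM 5-azacytidine (100%).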
# [2] = BET inhibitor-based combinations targeting novel dependencies in MECOM-rearranged (r) AML: SET-2 cell line (AID 2202231); settings: SET-2 AML cells viability, CellTiter-Glo luminescence, 48 h; viability: stronger effect = lower value, concentration not given here; also: nearly all actives have a fitted effect of over 35% in size; also: potency is read from the fitted curve at half-maximal effect;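 as to viability: plate controls were DMSO treated cells for no effect and wells without cells for full effect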
# Method in brief: (§1)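 Here, 11-point titrations of each agent were applied to 500 seeded cells and incubated 48 hr; CellTiter-Glo signal, scaled against DMSO and empty wells, was integrated as AUC, then Z-scored within the individual line.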
# [3] = BET inhibitor-based combinations targeting novel dependencies in MECOM-rearranged (r) AML: MV-4-11 cell line (AID 2202233); also: nearly all actives have a fitted effect of over 45% in size; also: potency is read from the fitted curve at half-maximal effect
# Method in brief: (§2)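 Normalized to DMSO and empty-well controls, the luminescence data from CellTiter-Glo after 48 hr drug exposure were fitted across 11 concentrations. Reported metrics are area under the dose-response curve and its Z-transformed form.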
# [4] = BET inhibitor-based combinations targeting novel dependencies in MECOM-rearranged (r) AML: AML-191 cell line (AID 2202236; also: nearly all actives have a fitted effect of over 35% in size; also: potency is read from the fitted curve at half-maximal effect)
# Method in brief: as §1
# [5] = BET inhibitor-based combinations targeting novel dependencies in MECOM-rearranged (r) AML: AML-194 cell line (AID 2202237; also: nearly all actives have a fitted effect of over 40% in size; also: potency is read from the fitted curve at half-maximal effect)
# Method in brief: as §1
# [6] = target: Cellular tumor antigen p53 (Homo sapiens) (UniProt P04637); experiment: Primary qHTS for small molecule compounds that upregulate eGFP-tagged delta133p53alpha (in C-terminal) cells. (AID 2060324); also: potency is read from the fitted curve at half-maximal effect
# Method in brief: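 Concentration-response screen: compounds titrated onto pre-induced NCI-H358 D133p53a-eGFP cells, incubated one day, fixed with 3.5% PFA. Per-cell GFP peak intensity was gated, then normalized against intraplate controls.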
# [7] = BET inhibitor-based combinations targeting novel dependencies in MECOM-rearranged (r) AML: HNT-34 cell line (AID 2202234); also: nearly all actives have a fitted effect of over 35% in size; also: potency is read from the fitted curve at half-maximal effect
# Method in brief: as §2
# [8] = BET inhibitor-based combinations targeting novel dependencies in MECOM-rearranged (r) AML: OCI-AML3 cell line (AID 2202232); settings: Potency: OCI-AML3 viability; also: nearly all actives have a fitted effect of over 35% in size; also: potency is read from the fitted curve at half-maximal effect
# Method in brief: as §1
# [9] = BET inhibitor-based combinations targeting novel dependencies in MECOM-rearranged (r) AML: UCSD-AML1 cell line (AID 2202235); also: nearly all actives have a fitted effect of over 40% in size; also: potency is read from the fitted curve at half-maximal effect
# Method in brief: as §2
# [10] = target: Aldehyde dehydrogenase, mitochondrial (Homo sapiens) (UniProt P05091); experiment: qHTS for Inhibitors of the Aldehyde Dehydrogenase Family (ALDH2) Validation screens (AID 2061302; active = well fitted inhibition curve with a large enough effect; title and protocol of this record describe different tests;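 also: plate controls were DMSO vehicle for no effect and maximal DPI positive control response for full effect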)
# Sequence of Cellular tumor antigen p53 (Homo sapiens) (P04637 whole entry, looked up): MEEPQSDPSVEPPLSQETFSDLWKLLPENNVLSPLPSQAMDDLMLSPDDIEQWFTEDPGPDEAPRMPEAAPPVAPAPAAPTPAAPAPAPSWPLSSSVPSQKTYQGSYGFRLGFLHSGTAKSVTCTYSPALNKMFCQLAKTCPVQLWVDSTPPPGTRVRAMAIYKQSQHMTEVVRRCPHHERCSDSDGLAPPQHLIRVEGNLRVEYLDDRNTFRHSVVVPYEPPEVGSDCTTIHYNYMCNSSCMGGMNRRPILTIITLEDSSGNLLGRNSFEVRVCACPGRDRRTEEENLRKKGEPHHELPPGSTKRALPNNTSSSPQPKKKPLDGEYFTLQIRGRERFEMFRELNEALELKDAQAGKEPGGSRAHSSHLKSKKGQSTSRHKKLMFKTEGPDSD
compound,measurement,setting,value
O=C(NCC1CCCCN1)c1cc(OCC(F)(F)F)ccc1OCC(F)(F)F (stereo not given),Potency,[1],27.3 µM (active)
same,activation,[1],9.6%
same,viability,[2],112%
same,Potency,[3],inactive
same,Potency,[4],inactive
same,Potency,[5],inactive
CC1=C(CC(=O)O)c2cc(F)ccc2/C1=C\c1ccc(S(C)=O)cc1 (stereo not given),activation,[1],19.2% and 25%
same,Potency,[6],inactive
C[C@H]1c2cccc(O)c2C(O)=C2C(=O)[C@]3(O)C(O)=C(C(N)=O)C(=O)[C@@H](N(C)C)[C@@H]3[C@@H](O)[C@@H]21,Potency,[1],15.5 µM (active) and 2.73 µM (active)
same,activation,[1],-2.21%
same,Potency,[7],18.6 µM (active)
same,Potency,[4],26.3 µM (active)
same,Potency,[5],23.5 µM (active)
O=C1N=C(O)CN1/N=C/c1ccc(-c2ccc([N+](=O)[O-])cc2)o1,activation,[1],5.02% and 6.04%
same,Potency,[6],inactive
Brc1c(Br)c(Br)c2n[nH]nc2c1Br,activation,[1],-52.8%
same,Potency,[6],inactive
O=C(O)C1=CC(=C(c2ccc(O)c(C(=O)O)c2)c2ccc(O)c(C(=O)O)c2)C=CC1=O,activation,[1],-71.6%
same,Potency,[6],inactive
CCCOc1ccc(C(=O)OCCN(CC)CC)cc1N,Potency,[1],24.3 µM (active)
same,activation,[1],9.6%
same,viability,[2],101%
same,Potency,[8],inactive
same,Potency,[3],inactive
same,Potency,[7],inactive
same,Potency,[9],inactive
same,Potency,[4],inactive
same,Potency,[5],inactive
CC(C)(C)c1onc(OCP(=O)(O)O)c1CC(N)C(=O)O (stereo not given),activation,[1],5.95%
same,Potency,[6],inactive
same,Potency,[10],inactive
NC1(C(=O)O)CC1,activation,[1],-6.03%
same,Potency,[6],inactive
C[n+]1cc2c3c(ccc2c2ccc4cc5c(cc4c21)OCO5)OCO3,Potency,[1],1.9 µM (active) and 2.39 µM (active)
same,Potency,[6],7.57 µM (active)
Cc1c(-c2ccc(O)cc2)n(Cc2ccc(OCCN3CCCCCC3)cc2)c2ccc(O)cc12,Potency,[1],38.9 µM (active)
same,activation,[1],-20.9%
same,Potency,[2],23.5 µM (active)
same,Potency,[8],16.6 µM (active)
same,Potency,[9],inactive
same,Potency,[5],26.3 µM (active)
CC(=O)N(O)CCCCCNC(=O)CCC(=O)N(O)CCCCCNC(=O)CCC(=O)N(O)CCCCCN,Potency,[1],1.36 µM (active)
same,activation,[1],41.2%
same,Potency,[2],20.9 µM (active)
same,Potency,[8],11.8 µM (active)
same,Potency,[3],11.8 µM (active)
same,Potency,[7],9.34 µM (active)
same,Potency,[4],8.33 µM (active)
same,Potency,[5],9.34 µM (active)
Oc1cc2c(c(Cl)c1O)CCNCC2c1ccccc1 (stereo not given),activation,[1],-28%
same,Potency,[6],inactive
same,Potency,[10],inactive
Cc1cc2c(C(C)C)c(O)c(O)c(C=O)c2c(O)c1-c1c(C)cc2c(C(C)C)c(O)c(O)c(C=O)c2c1O,Potency,[1],24.6 µM (active)
same,activation,[1],-36.4%
same,Potency,[2],9.34 µM (active)
same,Potency,[8],9.34 µM (active)
same,Potency,[3],9.34 µM (active)
same,Potency,[7],9.34 µM (active)
same,Potency,[9],9.34 µM (active)
same,Potency,[4],9.34 µM (active)
same,Potency,[5],13.2 µM (active)
CCCOc1ccc2nc(NC(=O)OC)[nH]c2c1,Potency,[1],0.0685 µM (active)
same,activation,[1],62.8%
same,Potency,[2],0.525 µM (active)
same,Potency,[8],0.332 µM (active)
same,Potency,[3],0.372 µM (active)
same,Potency,[7],0.235 µM (active)
same,Potency,[9],0.263 µM (active)
same,Potency,[4],0.263 µM (active)
same,Potency,[5],0.235 µM (active)
CCCCCCCCCC(=O)NC(CN1CCOCC1)[C@H](O)c1ccccc1 (stereo not given in full),activation,[1],-7.14%
same,Potency,[6],inactive
C=CCN1CCc2c(cc(O)c(O)c2Cl)C(c2ccccc2)C1 (stereo not given),activation,[1],-14.2%
same,Potency,[6],inactive
Cc1coc2c1C(=O)C(=O)c1c-2ccc2c1CCCC2(C)C,Potency,[1],8.49 µM (active)
same,activation,[1],36.5%
same,viability,[2],97.6%
same,Potency,[7],18.6 µM (active)
same,Potency,[9],inactive
same,Potency,[4],inactive
same,Potency,[5],inactive
COc1cccc2c1[C@@H]1CN(CCCCn3c(=O)[nH]c4c(sc5ncc(-c6ccccc6)nc54)c3=O)C[C@@H]1CO2,activation,[1],-97.6%
same,Potency,[6],inactive
COc1ccc(Br)cc1S(=O)(=O)NC(=O)/C=C/c1ccccc1Cc1ccc2ccccc2c1,activation,[1],-15.8%
same,Potency,[6],inactive
C=CC1(C)CC(=O)C2(O)C(C)(O1)C(OC(C)=O)C(O)C1C(C)(C)CCC(O)C12C (stereo not given),activation,[1],-19.1%
same,Potency,[6],inactive
N#Cc1cc([N+](=O)[O-])c2sc(C(N)=O)[n+]([O-])c2c1,activation,[1],-56.4%
same,Potency,[6],inactive
NC1CCN(O)C1=O (stereo not given),activation,[1],-20%
same,Potency,[6],inactive
same,Potency,[10],inactive
O=C(OCCN1CCOCC1)C1(c2ccccc2)CCCCC1,activation,[1],-19.6%
same,Potency,[6],inactive
Cc1nc2n(c(=O)c1CCN1CCC(c3noc4cc(F)ccc34)CC1)CCCC2O (stereo not given),activation,[1],3.58%
same,Potency,[6],inactive
same,Potency,[10],inactive
O=C(O)COCCN1CCN(C(c2ccccc2)c2ccc(Cl)cc2)CC1 (stereo not given),activation,[1],0.565% and 21.7% and -7.29%
same,Potency,[6],inactive
same,Potency,[10],inactive
COC(=O)[C@H]1[C@H]2C[C@H]3c4[nH]c5ccccc5c4CCN3C[C@H]2CC[C@@H]1O,activation,[1],-1.08%
same,Potency,[6],inactive
same,Potency,[10],inactive
Oc1cc2c(cc1O)C(c1ccccc1)CNCC2 (stereo not given),activation,[1],5.86%
same,Potency,[6],inactive
same,Potency,[10],inactive
CN(C)CCCc1cc(C(=O)Nc2ccc(-c3ccncc3)cc2)ccc1O,activation,[1],-14.9%
same,Potency,[6],inactive
same,Potency,[10],inactive
COc1ccc2c(c1OC)C(=O)O[C@@H]2[C@H]1c2c(cc3c(c2OC)OCO3)CCN1C,Potency,[1],21.9 µM (active)
same,Potency,[6],inactive
same,Potency,[10],inactive
[N-]=[N+]=Nc1ccc(C(=O)CSC[C@H](NC(=O)CC[C@H](N)C(=O)O)C(=O)NCC(=O)O)cc1,activation,[1],-38.2%
same,Potency,[6],inactive
same,Potency,[10],inactive
